# A selection: hits, their analogues and other compounds. The true share with any hit is near 2.1%.
# S1P2 antag – antagonists of human S1P2 receptor; cell-based S1P2 antagonist assay, inhibition at 5 uM; inhibition, % at 5 µM; 97,000 tested, 0.21% active; AID 736; in the data active = inhibition above about 45%;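 note: CRE beta-lactamase reporter cells expressing human S1P2 stimulated with S1P; 0% = agonist at EC80 alone and 100% = agonist plus reference antagonist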
# S1P2 ag – activates the human S1P2 receptor. S1P2-expressing cell line, agonist reporter read-out. 97,000 tested, 0.46% active. activation, % at 4.5 µM. AID 729. O95136; in the data active = activation above about 16%;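 note: 0% = vehicle low control and 100% = maximal reference agonist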
# GALR2 blocker – antagonists of human galanin receptor 2 (GALR2); O43603; AID 828; GALR2-expressing cells, antagonist mode; 140,000 tested, 0.39% active; inhibition, % at 4 µM; in the data active = inhibition above about 27%;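 note: cells stimulated with galanin 1-16 at roughly its EC80; 0% = agonist challenge control and 100% = basal control without agonist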
# GALR2 ag – GALR2 (human) receptor agonism | GALR2-expressing cells, agonist activation read-out | activation, % (concentration not given with the values) | O43603 | AID 803 | 140,000 tested, 0.48% active; in the data active = activation above about 5%, passing the limit was not always enough;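 note: 0% = vehicle buffer wells and 100% = reference agonist at full effect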
# DAT uptake mod – modulates human dopamine transporter uptake under cocaine. Q01959. 110,000 tested, 1.3% active. LLC-PK1 hDAT cells, [14C]-dopamine uptake with cocaine IC80; actives deviate in either direction. B-score at 10 µM;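 active = Z score or B-score, a plate-position-corrected score, falls beyond the plate's 99.7% confidence bounds, in either direction; inactive = both scores lie inside the 99.7% bounds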;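 note: scored against the spread of the other compound wells on the same plate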
# Target sequence (Q01959 whole entry, looked up): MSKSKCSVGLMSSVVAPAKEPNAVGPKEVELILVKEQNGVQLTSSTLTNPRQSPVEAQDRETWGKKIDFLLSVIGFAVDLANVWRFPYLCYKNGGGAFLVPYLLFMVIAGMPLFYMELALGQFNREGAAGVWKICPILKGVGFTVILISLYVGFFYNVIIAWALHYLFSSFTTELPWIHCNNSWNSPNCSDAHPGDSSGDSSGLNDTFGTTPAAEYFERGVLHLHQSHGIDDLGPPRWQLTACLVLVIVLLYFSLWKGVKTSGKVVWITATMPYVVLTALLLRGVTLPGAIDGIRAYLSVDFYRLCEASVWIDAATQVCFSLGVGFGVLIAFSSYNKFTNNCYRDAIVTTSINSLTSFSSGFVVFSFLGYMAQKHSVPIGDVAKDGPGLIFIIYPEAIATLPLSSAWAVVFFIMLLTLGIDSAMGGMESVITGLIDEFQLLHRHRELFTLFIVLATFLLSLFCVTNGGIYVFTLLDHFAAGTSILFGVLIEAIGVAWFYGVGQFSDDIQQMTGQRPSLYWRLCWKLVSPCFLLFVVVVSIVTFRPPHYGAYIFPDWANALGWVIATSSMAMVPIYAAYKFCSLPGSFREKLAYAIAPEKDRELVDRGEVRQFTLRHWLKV
# * hit, by the source's call; · = no result shown; ! = a repeat was not active.
SMILES,S1P2 antag,S1P2 ag,GALR2 blocker,GALR2 ag,DAT uptake mod
CCn1c2ccccc2c2nnc(SCC(=O)N3CC(C)OC(C)C3)nc21 (configuration not stated),-17,5,-7,1,-8.8*
O=C(CSc1nnc(C2CC2)n1Cc1ccccc1)N1CCN(S(=O)(=O)c2ccccc2)CC1,10,-4,-7,0,-7.4*
N#Cc1ccc(C(=O)NCC(c2ccco2)N2CCCCC2)cc1 (configuration not stated),4,-6,11,2,2*
COc1ccc(C(=O)NC(Cc2ccccc2)c2ccc3c(c2)OCCCO3)cc1 (configuration not stated),-11,-5,-12,-2,-0.28
OC(Cn1cccn1)c1ccccc1 (configuration not stated),8,-4,-3,1,-0.59
CS(=O)(=O)c1nc(-c2ccccc2)cc(C(F)(F)F)n1,·,·,54*,5,·
Cc1ccc(Cn2ncc(Cl)c(Cl)c2=O)cc1,·,·,22,0,·
N#C/C(=C/c1ccc(N2CCCCC2)o1)c1cccc(F)c1,42,-4,12,-3,-0.0073
COc1ccc(Br)cc1S(=O)(=O)n1ccnc1C,16,-7,7,1,2.7*
Clc1ccc(-c2nnc3sc(-c4ccc(Br)o4)nn23)c(Cl)c1,-17,-5,-7,1,·
O=C(Nc1cccnc1)Nc1ccc(F)c(Cl)c1,-5,-1,2,-3,-4.3*
CC(C)c1nc2sc3c(NCc4ccco4)ncnc3c2c2c1COC(C)(C)C2,-34,20*,-11,-1,1.4
Clc1ccc(C2=Nn3c(nnc3-c3n[nH]c4c3CCC4)SC2)cc1Cl,-15,-4,-12,5.2*,0.4
COC(=O)c1cn(NC(=O)C2CCC(C(C)(C)C)CC2)c(=O)c2ccccc12 (configuration not stated),-9,-6,-9,0,1.4
C=CCn1c(=O)c2ccccc2n2c(SCC(N)=O)nnc12,13,-2,3,-1,-0.23
CCCCc1nn(-c2cc(Cl)ccc2OC)c2c1C(=O)CC(C)(C)C2,-13,0,-9,-1,0.17
Cc1ccc2nc(NCCO)nc(-c3ccccc3)c2c1,-34,-3,13,2,·
CCCCN(CC)Cc1ccc(CNC(=O)Nc2ccc(OCC)cc2)o1,21,-7,3,-2,-4.1*
O=[N+]([O-])c1ccc(N/N=C/c2cn(-c3ccccc3)nc2-c2ccccc2)cc1,67*,-6,-3,0,0.94
Cn1nnc(NCc2cc(Br)ccc2OCc2cccs2)n1,-17,-6,-11,-2,9.8*
Cc1ccc(/C=C2\CCC3=C2OC(N)=C(C#N)C3c2ccc(C)cc2)cc1 (configuration not stated),24,17*,-7,12*,1.5
COc1ccc(C(CC(=O)O)NC(=O)COc2ccc(C)cc2)cc1OC (configuration not stated),·,·,7,-1,·
N#CCCS(=O)(=O)c1nnnn1-c1ccccc1,64*,-11,59*,-5,-1.2
NC(=O)c1sc2nc(-c3ccco3)ccc2c1N,14,-5,-21,0,-0.15
COc1cccc(C2C3=C(CCCC3=O)Nc3nc(-c4cc(OC)c(OC)c(OC)c4)nn32)c1 (configuration not stated),-26,17*,2,1,1.5
SMILES,S1P2 antag,S1P2 ag,GALR2 blocker,GALR2 ag,DAT uptake mod
c1ccc(C2=Nn3c(nnc3-c3n[nH]c4c3CCC4)SC2)cc1,2,-11,-5,-2,0.33
Cc1ccc(NC2=C/C(=N/S(=O)(=O)c3cccs3)c3ccccc3C2=O)cc1,·,·,3,2,·
O=C(NCc1cccc(C(F)(F)F)c1)C1CC2Cn3c(nc4ccccc43)C2N1Cc1ccccc1 (configuration not stated),·,·,·,·,0.017
CC1CCN(c2ccc(NC(=S)NC(=O)c3ccc(-c4cccc([N+](=O)[O-])c4)o3)cc2)CC1,-16,-4,6,-2,0.059
COc1ccc2[nH]c(-c3ccc(C)cc3)cc(=O)c2c1,·,·,0,-2,0.67
CN1C(=O)NC(NC(=O)c2cccs2)(C(F)(F)F)C1=O (configuration not stated),10,-5,-13,0,-0.48
CCOC(=O)c1oc2ccccc2c1NC(=O)c1ccc(Cl)s1,-14,-1,-12,0,-2.4*
O=C1C=C(Nc2ccccc2)C(=O)c2ccccc21,·,·,·,·,1.2
COc1ccc(OCC(O)COc2ccc(C(=O)O)cc2)cc1 (configuration not stated),19,-8,12,-1,2.7*
COc1ccc(-c2nc(CSCC(=O)N3CCc4ccccc4C3)c(C)o2)cc1OC,·,·,14,-1,1.9*
CCOc1cccc(-c2cc(-c3n[nH]c(=S)n3CC)c3ccccc3n2)c1,13,-9,-13,-1,2.4*
CCOc1ccccc1NC(=O)N1CCCC1C(=O)Nc1ccc(NC(C)=O)cc1 (configuration not stated),5,-7,10,-2,0.019
O=C(NC(Cc1ccccc1)c1ccc2c(c1)OCCCO2)c1ccccc1F (configuration not stated),9,-5,-10,-4,2.6*
Cc1c(NC(=O)/C(=C\c2ccccc2)NC(=O)c2ccccc2)c(=O)n(-c2ccccc2)n1C,3,-7,13,-4,-8.8*
O=S(=O)(N/N=C\c1cn(-c2ccccc2)nc1-c1ccccc1)c1ccccc1,16,-9,2,-2,0.85
Cc1cc(C(=O)O)ccc1-n1c(C)ccc1C,10,25*,0,-2,-0.93
CSC(=Nc1ccc(Cl)cc1)N[n+]1ccccc1,·,·,7,0,·
Cc1ccc(-c2nc(CSCC(=O)NCCN3CCN(Cc4ccccc4)CC3)c(C)o2)cc1,47*,-6,10,-2,0.96
O=C(N/N=C/c1ccc(O)cc1)c1[nH]c2ccc(Br)cc2c1-c1ccccc1,·,·,19,5,·
COc1ccc(C(=O)C(CCCCC(CN(C)C)C(=O)c2ccc(OC)cc2)CN(C)C)cc1 (configuration not stated),11,-1,7,-3,·
O=C(CSc1nnc(-c2cccs2)n1-c1ccccc1)N1CCc2ccccc21,4,-3,3,-1,·
Cc1cccc(NC(=O)c2cc(NC(=O)C3CCCCC3C(=O)O)ccc2N2CCCCC2)c1 (configuration not stated),·,·,3,0,4*
CCOC(=O)N1CCC(NC(=O)c2cc3ccccn3n2)CC1,10,-3,3,-1,·
CCOC(=O)c1c(C)n(C)c2cc(-c3ccc(C)cc3)c(O)cc12,·,·,-9,5.3*,·
O=C(NCCCn1ccnc1)c1ccc(Br)c(S(=O)(=O)N2CCOCC2)c1,22,-2,2,-1,-8.4*

# Compound activity (PubChem)
